Bioassay records: PubChem BioAssay, Sanford-Burnham Center for Chemical Genomics
CD11b adhes enh: enhancers of CD11b/CD18 adhesion to fibrinogen, primary screen, K562 cells, luminescence | 93,000 compounds, 0.07% hits | Integrin beta-2 (Homo sapiens) + Integrin alpha-M (Homo sapiens), P05107+P11215 | activation, % at 10 µM | ATPlite luminescence;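 active means 10 µM primary screen giving 50% or more activity, confirmed by 40% or more on retest at that dose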
CYP2C19 inhib: blockers of cytochrome P450 2C19 activity – biochemical, luminescence, ADME assay, primary screen; AID 778, 2007; CYP2C19 Supersomes, luciferin-H EGE luminescence, 30 min; inhibition, % at 5 µM; 96,000 compounds, 21% hits; P33261;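 active means CYP2C19 inhibition above a set limit at 5 µM in the primary screen, cut at about 50% in these data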;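 further: plate controls were negative control wells for no effect and 2.5 mM tranylcypromine positive control for full effect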
Target sequence (P33261 whole entry, looked up): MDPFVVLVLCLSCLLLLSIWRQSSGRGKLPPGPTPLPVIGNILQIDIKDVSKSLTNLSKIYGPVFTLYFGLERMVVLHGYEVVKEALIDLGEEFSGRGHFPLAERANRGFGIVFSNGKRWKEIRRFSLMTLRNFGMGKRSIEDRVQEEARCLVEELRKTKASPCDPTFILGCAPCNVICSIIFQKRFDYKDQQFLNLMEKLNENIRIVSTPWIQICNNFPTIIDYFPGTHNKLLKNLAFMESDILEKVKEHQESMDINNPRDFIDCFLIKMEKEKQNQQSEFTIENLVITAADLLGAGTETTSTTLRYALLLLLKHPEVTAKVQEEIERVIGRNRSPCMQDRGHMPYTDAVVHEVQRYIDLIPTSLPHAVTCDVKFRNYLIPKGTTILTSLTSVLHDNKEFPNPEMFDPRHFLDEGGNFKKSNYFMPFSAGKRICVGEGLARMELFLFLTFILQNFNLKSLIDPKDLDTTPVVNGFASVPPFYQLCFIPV
CYP2C9 activ: human CYP2C9 activators, primary screen, biochemical, luminescence; Cytochrome P450 2C9 (Homo sapiens), P11712; 96,000 compounds, 1.4% hits; recombinant CYP2C9, luciferin-H conversion; active compounds read high; factor 1 = untreated enzyme, 0 = blocked; activation factor at 5 µM;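 active means activation factor of 2 or more for CYP2C9 at a 5 µM dose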;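 further: 0 = sulfaphenazole-blocked wells and 1 = vehicle-only wells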
CYP2C19 activ: human CYP2C19 activators, primary screen, biochemical, luminescence; Cytochrome P450 2C19 (Homo sapiens), P33261; recombinant CYP2C19, luciferin-H EGE luminescence; active compounds read high; 0 = fully inhibited enzyme, 1 = untreated enzyme; activation factor at 5 µM; 96,000 tested, under 10 active; AID 1025, 2008;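 active means activation factor of at least 2 at 5 µM in the primary screen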;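 further: 0 = wells with 2.5 mM tranylcypromine and 1 = vehicle-only wells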
Mac1 fbg inh: inhibitors of CD11b/CD18 adhesion to fibrinogen, primary screen, K562 cells, luminescence. Integrin beta-2 (Homo sapiens) + Integrin alpha-M (Homo sapiens), P05107+P11215. ATPlite luminescence; Mn2+ added to activate the integrin. inhibition, % at 10 µM. 93,000 compounds, 0.54% hits;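 active means primary inhibition of 50% or more at 10 µM, then 40% or more on retest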
CYP2C9 inhib: blockers of cytochrome P450 2C9 activity – biochemical, luminescence, ADME assay, primary screen; AID 777, 2007; inhibition, % at 5 µM; CYP2C9 Supersomes, luciferin-H conversion; P11712; 96,000 compounds, 20% hits;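 active means blocking of liver enzyme CYP2C9 beyond about 50% at 5 µM, limit read from the data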
* = called active by the depositor; x = no result shown. Hits are enriched below; roughly 28% of the tested compounds scored in any of these assays.

SMILES | CD11b adhes enh | CYP2C19 inhib | CYP2C9 activ | CYP2C19 activ | Mac1 fbg inh | CYP2C9 inhib
CC(=O)Nc1ccccc1OCc1nnc(-c2cccs2)o1 | 2.2 | 24.2 | 0.6 | 0.8 | -31.6 | 35.9
Cn1c(CN2CCCCC2)nc2cc(NC(=O)c3cccs3)ccc21 | -1.4 | 98.6* | 0.1 | 0 | -7.7 | 87.0*
COc1cccc(-c2nnn(CC(=O)NC3CCCC3)n2)c1OC | 2.0 | 39.2 | 1.1 | 0.6 | 1.4 | -5.2
Cc1ccc(-c2nc(SCC(N)=O)c(C#N)c3c2CCCC3)cc1 | -4.4 | 64.6* | 0.6 | 0.4 | -10.7 | 38.5
COCCCNC(NC(=O)c1ccc(Br)cc1)C(Cl)(Cl)Cl (stereo unspecified) | -0.4 | x | x | x | 14.4 | x
O=C(Nc1cccc(NC(=O)c2ccc(-c3cccc(Br)c3)o2)c1)c1ccco1 | x | 53.7* | 0.4 | 0.5 | x | 60.5*
COc1ccc(CCNC(=O)COc2ccc(S(=O)(=O)N3CCOCC3)cc2)cc1 | -1.4 | 23.6 | 0.7 | 0.8 | 0.3 | 34.1
O=C(CN1C(=O)CCS(=O)(=O)c2ccccc21)Nc1cccc(F)c1 | 7.9 | -11.7 | 1.2 | 1.1 | -3.0 | -21.2
O=C(O)C1CCCCN1S(=O)(=O)c1ccc(Cl)s1 (stereo unspecified) | 2.7 | 25.1 | 0.5 | 0.7 | -23.4 | 47.3
O=C1C2CCCN2C(c2ccc(F)c(F)c2)N1c1cccc(Cl)c1 (stereo unspecified) | 1.9 | 50.5* | 0.6 | 0.5 | 10.3 | 40.8
CCC(=O)NCCn1ccc2ccccc21 | -2.0 | 2.5 | 0.9 | 1 | 6.7 | 7.2
CCCCCCC1CCC(C(=O)NC(CCSC)C(=O)NC(C(=O)OC)C(C)C)CC1 (stereo unspecified) | 5.1 | 85.5* | 0.8 | 0.1 | -2.4 | 15.7
NC(=O)c1oc2ccc(Cl)cc2c1NC(=O)CN1CCOCC1 | -2.2 | 51.8* | 0.8 | 0.5 | 5.4 | 15.5
C=CCn1sc(=N)c(C#N)c1N | -1.2 | -6.0 | 0.8 | 1.1 | -6.1 | 15.8
CC(NS(=O)(=O)c1ccccc1)C(=O)NCc1ccco1 (stereo unspecified) | -4.1 | 43.8 | 1 | 0.6 | -14.0 | 2.8
COc1ccc(NC(=S)N(CCc2nc3cc(C)c(C)cc3[nH]2)Cc2cccnc2)cc1 | x | 23.6 | 0.6 | 0.8 | x | 44.9
Cc1ccc(C2CC(c3ccc(C)cc3)n3nc(N)nc3N2)cc1 (stereo unspecified) | 2.8 | 46.9 | 0.6 | 0.5 | -6.3 | 42.2
COc1ccc(NC(=S)N2CCN(c3ccccn3)CC2)cc1OC | -4.9 | x | x | x | 2.8 | x
c1ccc(CCc2nn3c(Cn4cnc5ccccc54)nnc3s2)cc1 | 2.5 | 18.2 | 0.9 | 0.8 | -18.5 | 6.2
COc1ccc(CNC(=O)CSc2nnc(Cn3nnc4ccccc43)n2C)cc1 | -5.9 | 17.8 | 1 | 0.8 | -2.5 | 2.5
CC1=CC(C)C2(CO)COC(c3ccccc3O)C1C2C (stereo unspecified) | -3.6 | 89.8* | 0.4 | 0.1 | 6.8 | 64.2*
COC(=O)n1ccc(C(=O)Nc2ccccc2F)n1 | 1.1 | 4.4 | 0.9 | 1 | -6.2 | 7.2
Cc1c(C(=O)NCCSCc2c(Cl)cccc2Cl)cccc1[N+](=O)[O-] | -4.8 | 13.3 | 1.1 | 0.9 | 0.5 | -6.8
CC(=O)c1cc2c(cc1NC(=O)CCNC(=O)c1ccccc1Cl)OCO2 | -2.5 | 60.2* | 0.3 | 0.4 | 3.4 | 73.9*
Cc1cc(C)c(S(=O)(=O)N2CCCC(C(=O)NCCC3=CCCCC3)C2)c(C)c1 (stereo unspecified) | x | -6.5 | 1.7 | 1.1 | x | -68.3
SMILES | CD11b adhes enh | CYP2C19 inhib | CYP2C9 activ | CYP2C19 activ | Mac1 fbg inh | CYP2C9 inhib
CCCCS(=O)(=O)NC1=NCN(Cc2ccco2)CN1 | x | 3.2 | 0.9 | 1 | x | 9.9
Nc1cc(OC(=O)c2cccs2)nn1S(=O)(=O)c1ccc(F)cc1 | -5.0 | 39.8 | 0.1 | 0.6 | 5.0 | 92.9*
CCOc1ccc(CN(C(=O)c2oc3cc(C)ccc3c2C)C2CCS(=O)(=O)C2)cc1 (stereo unspecified) | 0.3 | 73.3* | 0.1 | 0.3 | 6.6 | 87.0*
CCCCn1c(=O)[nH]c(=O)c2c1nc(-c1ccc(C#N)cc1)n2C1CCCC1 | 34.2 | 25.2 | 0.4 | 0.7 | 10.9 | 61.5*
CCOC(=O)C1CCCN(C(=O)c2ccc(C)cc2O)C1 (stereo unspecified) | -6.9 | 81.2* | 0.7 | 0.2 | -9.0 | 25.2
O=C(O)CC1=C(O)C(=O)N(c2ccccc2)C1c1ccccc1 (stereo unspecified) | 0.6 | 8.2 | 1.1 | 0.9 | -0.4 | -8.7
COc1cccc(NC(=O)CSc2nnc(-c3ccoc3C)n2CC2CCCO2)c1 (stereo unspecified) | x | 10.5 | 0.8 | 0.9 | x | 17.8
CCOC(=O)c1cc2sccc2n1CC(=O)Nc1ccc(OC)c(OC)c1 | 3.8 | 87.4* | 0.5 | 0.1 | -9.7 | 45.8
Cc1cc(C(=O)N2CCN(Cc3ccc4c(c3)OCO4)CC2)cs1 | -3.3 | 96.2* | 0.4 | 0 | -2.6 | 59.2*
CC(=O)Nc1ccc(S(=O)(=O)N2CCSC2c2ccccc2)cc1 (stereo unspecified) | 7.1 | 59.1* | 0.7 | 0.4 | 33.9 | 31.0
C=CCn1c(SCC(=O)Nc2ccc(-c3nc4ccc(C)cc4s3)cc2)nnc1-c1ccccc1 | 49.9 | x | x | x | 37.6 | x
O=C(N/N=C/c1cccc(Oc2ccc([N+](=O)[O-])cc2[N+](=O)[O-])c1)c1cncc(Br)c1 | -1.8 | x | x | x | 14.1 | x
O=C(NC(C(=O)c1ccccc1)N1CCCCC1)c1ccccc1 (stereo unspecified) | -0.7 | 76.7* | 0 | 0.2 | -8.6 | 98.8*
CC(Oc1ccc(-c2nccc(-c3ccccn3)n2)cc1)C(=O)NN (stereo unspecified) | -7.6 | 22.5 | 0.7 | 0.8 | -8.1 | 27.3
COc1cc(NS(=O)(=O)c2ccc(NC(=O)CSC3=NCCS3)cc2)nc(OC)n1 | -5.2 | 6.2 | 0.7 | 0.9 | 2.6 | 32.1
COc1ccccc1NC(=O)c1ccc(N)cc1 | -2.1 | 15.3 | 4.1* | 0.8 | 2.4 | -313.2
CC(C)Oc1cc(O)c2c(=O)c(-c3ccc(O)cc3)coc2c1 | 4.7 | -9.0 | 0 | 1.1 | 16.5 | 96.5*
Cc1ccc(N(C)C(=O)N2CCN(S(=O)(=O)c3ccc(C)cc3)CC2)cc1 | -5.1 | 94.6* | 0.4 | 0.1 | -0.4 | 56.2*
Cc1cccc2sc(NC(=O)CSCc3ccccc3)nc12 | -2.1 | 14.3 | 0.8 | 0.9 | 1.9 | 22.0
O=C(Cn1cc2c(n1)CCCCC2)NCc1ccccc1 | 8.7 | 83.7* | 2.5* | 0.2 | -4.1 | -154.5
C=CCOc1c(Br)cc(CNc2ccc(NC(=O)C(C)C)c(OC)c2)cc1OC | x | 61.1* | 0.5 | 0.4 | x | 45.8
CCOC(=O)CC1C(=O)NCCN1C(=O)c1cccc(C(F)(F)F)c1 (stereo unspecified) | -0.9 | -7.1 | 1 | 1.1 | 6.2 | 3.0
CCOC(=O)C1C(c2cccc(Cl)c2Cl)NC(=O)NC1(O)C(F)(F)F (stereo unspecified) | -4.2 | 20.8 | 1 | 0.8 | 14.4 | 1.0
